# Source: PubChem
# Rows were chosen to be rich in hits. Some 1.1% of all compounds tested hit in one or more screens of this group.
# FadD28 FP inh = blocks FadD28 binding to the bisubstrate probe. fluorescence polarization. inhibition, % at 12.5 µM. 0.22% of 360,000 active; in the data active means inhibition above about 8.5%, passing the limit was not always enough; inconclusive means no clear call, values can overlap the other calls
# PrP 5UTR inh = inhibition of PrP 5' UTR reporter expression; cell-based PrP 5' UTR mRNA reporter, plate reader; inhibition, % (concentration not given with the values); 0.35% of 340,000 active; in the data active means inhibition above about 52%; further: 0 = median of the neutral control wells
# TcdB inh = inhibitors of Clostridioides difficile toxin B glycohydrolase; TcdB glycohydrolase enzymatic assay, plate reader; P18177; inhibition, % at 9.99 µM; AID 652162; 0.24% of 350,000 active; in the data active means inhibition above about 10%
# PfHsp40 rescue = restores yeast growth despite PfHsp40 toxicity; growth rescue, % at 12.5 µM; 0.68% of 340,000 active; S. cerevisiae expressing PfHsp40, growth rescue, ATP luminescence; in the data active means growth rescue above about 28%, passing the limit was not always enough; inconclusive means no clear call, values can overlap the other calls;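 further: yeast W303a lacking pdr1 and pdr3 grown in galactose medium; growth measured after three days at 30 °C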
# Mtb BioA inh = BioA (M. tuberculosis) enzyme inhibition; inhibition, % at 9.99 µM; 0.096% of 360,000 active; purified M. tuberculosis BioA enzyme, plate reader; in the data active means inhibition above about 40%; inconclusive means no clear call, values can overlap the other calls
# Starred values were filed as active, the others as inactive; ? = inconclusive; . = no result given.
SMILES,FadD28 FP inh,PrP 5UTR inh,TcdB inh,PfHsp40 rescue,Mtb BioA inh
O=C(Cc1ccc(Cl)cc1)NNC(=S)NC(=O)c1cccs1,-4,-25,1,5,.
CC(C)NC(=O)N[C@@H]1C=C[C@H](CC(=O)NC2Cc3ccccc3C2)O[C@H]1CO,.,.,-3,.,0
Cc1cccc(NC(=S)NC(C)CCc2ccccc2)c1 (centres undefined),-3,-6,0,96*,2
CC(=O)Nc1ccc(Sc2ccc([N+](=O)[O-])o2)cc1,0,-13,0,54*,0
O=C(NCCC1=CCCCC1)c1c(O)nc2sccn2c1=O,-2,-11,2,372*,1
COC(=O)C1Cc2ccccc2CN1C(=O)CCl (centres undefined),-2,-3,1,41*,.
Cc1ccc(S(=O)(=O)/N=C2/NC(=O)/C(=C/c3cc([N+](=O)[O-])ccc3O)S2)cc1,33*,1,-11,9,0
COc1cccc(NCc2cc3c(C(C)(C)C)nn(-c4ccccc4)c3[nH]c2=O)c1,0,9,.,0,-2
COC(=O)c1ccc(NC(C(=O)OC)C(C)C)c([N+](=O)[O-])c1 (centres undefined),-1,-38,.,50*,.
CCN(CC)c1ccc(/C=c2\sc3nnc(-c4ccccc4Cl)n3c2=O)cc1,19*,10,.,1,-6
CCOC(=O)N1CCN(S(=O)(=O)c2ccc(C(=O)N(CCN(C)C)c3nc4ccc(Cl)cc4s3)cc2)CC1,-1,-4,1,0,-1
CC(C)NC(=O)N[C@H]1C=C[C@@H](CC(=O)NC2Cc3ccccc3C2)O[C@@H]1CO,.,.,-6,.,-2
CNC[C@H]1OCCCC[C@@H](C)Oc2ccc(NS(=O)(=O)c3cn(C)cn3)cc2C(=O)N([C@@H](C)CO)C[C@@H]1C,.,.,.,.,-3
Cc1[nH]c2ccccc2c1CC#N,-1,-17,1,0,1
c1ccc(-c2cn3ccccc3n2)cc1,-1,32,-1,2,0
COc1cc2ccccc2cc1C(=O)N/N=C/c1cccnc1,-2,17,-10,-2,72*
COCC(=O)Nc1ccc2c(c1)C(=O)N(C)[C@@H]1CC[C@@H](CC(=O)NCCc3ccccc3)O[C@@H]1CO2,.,.,-2,.,-2
C[C@H]1CN([C@@H](C)CO)C(=O)Cc2cc(NC(=O)Nc3ccc(C(F)(F)F)cc3)ccc2O[C@H]1CN(C)Cc1ccc2c(c1)OCO2,.,.,-2,.,3
CCCn1nc(NC(=O)c2cccs2)c2cc3ccc(C)cc3nc21,-10,-8,2,0,1
O=C(Nc1ccc(O)cc1)C1CCCN1S(=O)(=O)c1ccc(F)cc1 (centres undefined),0,3,10*,-1,-2
Cc1nn(C2CC(O)C(O)C(CO)O2)c(=O)[nH]c1=O (centres undefined),-3,-11,13*,-2,.
CC1CC(C)CC(C)C(O)C(C#N)=CC=CCC(C2CCCC2C(=O)O)OC(=O)CC(O)C(C)C1 (centres undefined),-7,51,1,401*,.
O=C(Cn1nnc(-c2ccc3c(c2)OCO3)n1)Nc1ccccc1C(=O)O,11*,-13,0,0,0
c1ccc(CN2CCC(N3CCC(N4CCCCCC4)CC3)CC2)cc1,-1,1,1,0,-2
Cc1cc(C(=O)NNc2ccc(C)c(C)c2)no1,-2,-24,61*,0,.
SMILES,FadD28 FP inh,PrP 5UTR inh,TcdB inh,PfHsp40 rescue,Mtb BioA inh
O=S(=O)(c1ccccc1)N1CCN=C1SCc1ccccc1,-2,-7,10*,1,.
O=C(O)c1cc(O)c2c(c1)[C@H]([C@H]1c3cc(C(=O)O)cc(O)c3C(=O)c3c(O[C@@H]4O[C@H](CO)[C@@H](O)[C@H](O)[C@H]4O)cccc31)c1cccc(OC3O[C@H](CO)[C@@H](O)[C@H](O)[C@H]3O)c1C2=O (some centres undefined),29*,-14,-51,?,3
CN(C)c1ccc(C=c2c3ccccc3n3c2c2c([n+]3C)CCCC2)cc1,1,4,0,300*,.
CC(C)NC(=O)Nc1ccc2c(c1)C(=O)N([C@H](C)CO)C[C@@H](C)[C@H](CN(C)Cc1ccc(C(=O)Nc3ccccc3N)cc1)O2,.,.,0,.,-1
C[C@@H]1CN([C@@H](C)CO)C(=O)CCCn2nncc2CO[C@H]1CN(C)Cc1ccccc1C(=O)O,.,.,-8,.,-3
Cc1cc(C)c(C#N)c(SCc2nnc(-c3ccccc3[N+](=O)[O-])o2)n1,2,-38,1,2,.
CC(C)(C)c1ccc(NC(=S)NCc2cccs2)cc1,42*,-31,.,?,.
CC1CC(C)CN(c2nc3c(c(=O)n(C)c(=O)n3C)n2CCSc2ncccn2)C1 (centres undefined),-2,-5,0,0,0
O=S(=O)(c1ccc(F)cc1)N1CC[C@@H]2[C@H]1c1cc(-c3ccc(F)cc3)ccc1N[C@@H]2CO,.,.,.,.,-1
C[C@@H]1CCCCO[C@@H](CN(C)C(=O)c2ccccc2)[C@@H](C)CN([C@H](C)CO)C(=O)c2cc(NC(=O)Nc3ccc4c(c3)OCO4)ccc2O1,.,.,-1,.,0
Cc1ccc(/C=C/C(=O)c2ccccc(=O)c2O)c(C)c1,-1,-9,0,183*,0
O=c1[nH]c(=O)n(C2OC(CO)C(O)C2O)cc1F (centres undefined),-2,35,.,203*,.
O=C1C(Cl)=C(Nc2ccccc2O)C(=O)N1CCc1ccccc1,-5,-31,.,142*,-1
COc1ccc(N(C)S(=O)(=O)c2ccc(Cl)c(C(=O)NNC(=O)c3ccccc3O)c2)cc1,-3,-22,1,248*,-1
O=C(NCCc1ccc(Cl)cc1)C1CCN(S(=O)(=O)c2ccc(Br)s2)CC1,-7,-10,16*,6,.
CC/C(=N/NC(=O)c1ccccc1O)c1c(C)[nH]n(-c2ccccc2)c1=O,4,-13,0,399*,4
COc1ccccc1-n1c(CCC(=O)O)ccc1-c1ccccc1,-2,-8,11*,0,2
COc1ccc(Cl)cc1NC(=O)CSc1nnc(-c2ccco2)o1,-1,-4,19*,-1,2
O=C(Cc1cccs1)Nc1cccc(-c2nc3cc4ccccc4cc3[nH]2)c1,-3,-127,1,77*,.
O=C(N/N=C/c1c(O)ccc2ccccc12)C(=O)N1CCCC1,0,.,-16,.,0
CC(C)Cc1nnc(NC(=O)CCC(=O)NCc2ccccc2Cl)s1,-2,-11,13*,-1,.
C[C@H]1CCCCO[C@@H](CN(C)S(=O)(=O)c2cccs2)[C@@H](C)CN([C@@H](C)CO)C(=O)c2cc(NC(=O)Nc3ccc4c(c3)OCO4)ccc2O1,.,.,1,.,1
Cc1cc2c(cc1C)CSC(c1ccccc1O)SC2,-6,-24,.,12,.
CCSc1ccc2c(c1)N(CCCN1CCN(C)CC1)c1ccccc1S2,-2,-15,-20,-1,4
C[C@@H]1CCCCO[C@@H](CN(C)C(=O)Nc2ccc(C(F)(F)F)cc2)[C@H](C)CN([C@@H](C)CO)C(=O)c2cc(NS(C)(=O)=O)ccc2O1,.,.,1,.,0
C[C@@H]1CN([C@@H](C)CO)C(=O)Cc2cc(NC(=O)C3CC3)ccc2O[C@H]1CN(C)Cc1ccccc1,.,.,0,.,3
CC(C)(C)c1cc(NCc2ccccn2)n2ncc(-c3ccccc3)c2n1,0,-38,1,52*,.
COc1ccc(CN(C)C[C@@H]2OCCCC[C@H](C)Oc3ccc(NC(=O)NC(C)C)cc3C(=O)N([C@H](C)CO)C[C@@H]2C)cc1,.,.,1,.,2
CCCC(=O)Nc1ccc2c(c1)OC[C@H](C)N(Cc1ccccn1)C[C@@H](C)[C@@H](OC)CN(C)C2=O,.,.,1,.,-3
C[C@H]1CN([C@@H](C)CO)S(=O)(=O)c2ccc(C3=CCCC3)cc2O[C@H]1CN(C)Cc1cccnc1,.,.,0,.,0
